Among the data in PubChem BioAssay (Tox21) are Potency and outcome values, retold here.

Records with an inconclusive call do not appear. A number with no mark means an inactive call. Calls of active or inactive are those of the source. Unless noted, calls follow the shape of the full dose curve.

Experiment [1] is described as follows: qHTS assay to identify small molecule antagonists of the peroxisome proliferator-activated receptor delta (PPARd) signaling pathway - cell viability counter screen (AID 743213; active = well fitted curve in the direction sought with a large enough effect in the repeat runs; an effect the other way counts as inactive or inconclusive; also: nearly all actives have a fitted effect of over 50% in size). Put shortly:
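Same-well viability: cells pre-incubated 5 h, dosed with compound plus 300 nM L165041, kept 17 h at 37 C, FRET substrate 2 h RT, then CellTiter-Glo 30 min RT and luminescence.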
In general terms: Quantitative high-throughput screening tests each substance at several concentrations.

The nature of experiment [2]: qHTS assay to identify small molecule antagonists of the farnesoid-X-receptor (FXR) signaling pathway - cell viability counter screen (AID 743221; active = well fitted cell-killing curve with a large enough effect in the repeat runs, not every such curve was filed as active; also: nearly all actives have a fitted effect of over 50% in size). The essentials:
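Cytotoxicity counter screen run in the FXR-bla reporter wells: HEK 293T cells exposed to compound with 50 uM (final) chenodeoxycholic acid for 16 h, 37 C, then viability measured by CellTiter-Glo luminescence after 30 min, room temperature.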

Experiment [3] deals with Vitamin D3 receptor (Homo sapiens) (UniProt P11473). The experiment is described as follows: qHTS assay to identify small molecule agonists of the vitamin D receptor (VDR) signaling pathway (AID 743222). The essentials: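 In VDR-bla cells, compound-induced beta-lactamase expression is quantified by FRET substrate fluorescence. Treatment lasts 16 h at 37C; substrate develops 2 h at room temperature.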

Experiment [4] is described as follows: qHTS assay to identify small molecule agonists of the vitamin D receptor (VDR) signaling pathway - cell viability counter screen (AID 743224; active = well fitted curve in the direction sought with a large enough effect in the repeat runs; an effect the other way counts as inactive or inconclusive; also: series mostly up to about 63 µM; nearly all actives have a fitted effect of over 50% in size). The essentials: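 Plated VDR-bla cells (4 h, 37C) received compound, incubated 16 h, then LiveBLAzer substrate 2 h RT; CellTiter-Glo added afterwards, luminescence read at 30 min.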
A short description of experiment [5]: qHTS assay to identify small molecule antagonists of the vitamin D receptor (VDR) signaling pathway - cell viability counter screen (AID 743225; active = well fitted curve in the direction sought with a large enough effect in the repeat runs; an effect the other way counts as inactive or inconclusive; also: nearly all actives have a fitted effect of over 50% in size). Put shortly: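 Cytotoxicity counter screen read by CellTiter-Glo luminescence (30 min, room temperature) in the same wells as the VDR-bla antagonist readout. HEK 293T VDR-UAS-bla cells had 16 h at 37C with compound and 3 nM (final) 1-alpha,25-dihydroxyvitamin D3, then 2 h with FRET substrate.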

Experiment [6] is described as follows: qHTS assay to identify small molecule agonists of the NFkB signaling pathway (AID 1159509; active = well fitted curve in the direction sought with a large enough effect in the signal ratio in the repeat runs, not every such curve was filed as active; the % refers to the signal ratio; also: series mostly up to about 61 µM). The essentials:
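NFkB-bla ME-180 cells carry a beta-lactamase reporter under an NF-kB response element. They were plated overnight, then exposed to compounds for 5 h at 37 C. Read-out is LiveBLAzer FRET after 1.5 hr at room temperature (405 nm excitation; 460/530 nm emission).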

Experiment [7] is described as follows: qHTS assay to identify small molecule agonists of the NFkB signaling pathway - cell viability counter screen (AID 1159515). Also: series mostly up to about 61 µM; nearly all actives have a fitted effect of over 55% in size. Put shortly: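 Using the same wells as the NFkB reporter read, ME-180 NFkB-bla cells given compounds for 5 hr were assessed for viability via CellTiter-Glo, with luminescence taken after a 30 min room-temperature incubation.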
A short description of experiment [8]: qHTS assay to identify small molecule agonists of the endoplasmic reticulum stress response signaling pathway (AID 1159516; active = well fitted activation curve with a large enough effect in the signal ratio in the repeat runs, not every such curve was filed as active; the % refers to the signal ratio). The essentials:
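An ESRE-bla HeLa cell assay: compounds were pin-transferred from DMSO onto overnight-plated cells and left 5 hr at 37 C. Substrate was then loaded for 2 hr at room temperature before reading fluorescence at 460 nm and 530 nm.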

A short description of experiment [9]: qHTS assay to identify small molecule agonists of the endoplasmic reticulum stress response signaling pathway - cell viability counter screen (AID 1159517). The essentials: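 ESRE-bla HeLa cells, 1,500 per well, seeded overnight then treated with compounds for 5 hr at 37 C. After the beta-lactamase read, viability in the same wells is measured by CellTiter-Glo luminescence after 30 min at room temperature.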

The nature of experiment [10]: qHTS assay to identify small molecule agonists of the AP-1 signaling pathway - cell viability counter screen (AID 1159525). Also: nearly all actives have a fitted effect of over 55% in size. The essentials: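 AP-1-bla ME-180 cells in Opti-MEM with 0.5% dialyzed FBS, compound exposure 5 h at 37 C in 15-point titration. Viability read in the same wells as ATP content by CellTiter-Glo luminescence, normalised to tetra-n-octylammonium bromide and DMSO controls.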

The nature of experiment [11]: qHTS assay to identify small molecule agonists of the AP-1 signaling pathway (AID 1159526).
The target in experiment [12] is Retinoic acid receptor RXR-alpha (Homo sapiens) (UniProt P19793). As to the kind of experiment: qHTS assay to identify small molecule agonists of the RXR signaling pathway (AID 1159527). Also: nearly all actives have a fitted effect of over 35% in size. Put shortly:
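Agonist-mode beta-lactamase reporter assay: HEK 293T RXR-alpha-UAS-bla cells treated 16 hr at 37 C with compounds, 9-cis retinoic acid as positive control. LiveBLAzer FRET substrate, 405 nm excitation, 460/530 nm emission.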

For experiment [13], the target named is Peroxisome proliferator-activated receptor delta (Homo sapiens) (UniProt Q03181). As to the kind of experiment: qHTS assay to identify small molecule antagonists of the peroxisome proliferator-activated receptor delta (PPARd) signaling pathway (AID 743215; active = well fitted inhibition curve with a large enough effect in the signal ratio in the repeat runs, not every such curve was filed as active; the % refers to the signal ratio;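 also: cells stimulated with agonist L165041 at 300 nM final during compound exposure; series mostly up to about 62 µM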). Put shortly:
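HEK293H UAS-bla, PPARd; agonist L165041 300 nM final with cpd in DMSO; 37 C 17 h; FRET substrate, RT 2 h; fluorescence intensity.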

The target in experiment [14] is Bile acid receptor (Homo sapiens) (UniProt Q96RI1). The experiment is described as follows: qHTS assay to identify small molecule antagonists of the farnesoid-X-receptor (FXR) signaling pathway (AID 743217; active = well fitted inhibition curve with a large enough effect in the signal ratio in the repeat runs, not every such curve was filed as active; the % refers to the signal ratio; also: potency is read from the fitted curve at half-maximal effect). Put shortly:
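GeneBLAzer FXR-UAS-bla HEK 293T, CDCA-stimulated (50 uM final). Compound treatment 16 h, 37 °C. Detection: beta-lactamase cleavage of B/G FRET substrate, fluorescence.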

For experiment [15], the target named is Vitamin D3 receptor (Homo sapiens) (UniProt P11473). The experiment is described as follows: qHTS assay to identify small molecule antagonists of the vitamin D receptor (VDR) signaling pathway (AID 743223; active = well fitted inhibition curve with a large enough effect in the signal ratio in the repeat runs, not every such curve was filed as active; the % refers to the signal ratio). The essentials: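 Antagonist mode: compound added to VDR-bla cells alongside agonist 1alpha,25-dihydroxyvitamin D3 (3 nM final), incubation 16 h at 37C. Read-out is LiveBLAzer FRET fluorescence, 2 h at room temperature.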

Experiment [16] is described as follows: qHTS assay to identify small molecule antagonists of the retinoid-related orphan receptor gamma (ROR-gamma) signaling pathway - cell viability counter screen (AID 1159520; active = well fitted curve in the direction sought with a large enough effect in the repeat runs; an effect the other way counts as inactive or inconclusive; also: nearly all actives have a fitted effect of over 50% in size). Put shortly: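 Tet-on ROR gamma CHO cells were given compounds for 2 hr, then doxycycline hyclate at 1 uM final, and incubated 16 hr at 37 C. Viability was measured as ATP content by CellTiter-Glo luminescence.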

Experiment [17] addresses Nuclear receptor ROR-gamma (Homo sapiens) (UniProt P51449). The experiment is described as follows: qHTS assay to identify small molecule antagonists of the retinoid-related orphan receptor gamma (ROR-gamma) signaling pathway (AID 1159521; active = well fitted curve in the direction sought with a large enough effect in the repeat runs; an effect the other way counts as inactive or inconclusive). The essentials:
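Antagonist read-out: drop in luminescence (ONE-Glo) from an RORE-LUC reporter in CHO cells with doxycycline-inducible ROR-gamma; 2 hr compound pretreatment, 1 uM doxycycline, 16 hr incubation at 37 C.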

Experiment [18] concerns the target Peroxisome proliferator-activated receptor delta (Homo sapiens) (UniProt Q03181). As to the kind of experiment: qHTS assay to identify small molecule agonists of the peroxisome proliferator-activated receptor delta (PPARd) signaling pathway (AID 743212). Put shortly:
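GeneBLAzer UAS-bla HEK293H cells carrying a PPARδ construct were exposed to compounds at 37 °C. Beta-lactamase activity was read by FRET fluorescence after 2 h at room temperature with LiveBLAzer B/G substrate.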

Experiment [19] can be described thus: qHTS assay to identify small molecule agonists of the farnesoid-X-receptor (FXR) signaling pathway - cell viability counter screen (AID 743218; active = well fitted curve in the direction sought with a large enough effect in the repeat runs; an effect the other way counts as inactive or inconclusive; also: nearly all actives have a fitted effect of over 45% in size). The essentials:
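Parallel cytotoxicity test: compound-treated (16 h, 37 C) HEK 293T FXR-bla reporter cells were lysed with CellTiter-Glo and luminescence recorded.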

Experiment [20] has as its target Bile acid receptor (Homo sapiens) (UniProt Q96RI1). The experiment is described as follows: qHTS assay to identify small molecule agonists of the farnesoid-X-receptor (FXR) signaling pathway (AID 743220; active = well fitted activation curve with a large enough effect in the signal ratio in the repeat runs, not every such curve was filed as active; the % refers to the signal ratio). Put shortly: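 Beta-lactamase reporter under UAS control in GeneBLAzer FXR HEK 293T cells (5000/well) measured with LiveBLAzer FRET substrate after 2 h at room temperature. Compound exposure lasted 16 h at 37C.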

Chain of Vitamin D3 receptor (Homo sapiens) (P11473 whole entry, looked up): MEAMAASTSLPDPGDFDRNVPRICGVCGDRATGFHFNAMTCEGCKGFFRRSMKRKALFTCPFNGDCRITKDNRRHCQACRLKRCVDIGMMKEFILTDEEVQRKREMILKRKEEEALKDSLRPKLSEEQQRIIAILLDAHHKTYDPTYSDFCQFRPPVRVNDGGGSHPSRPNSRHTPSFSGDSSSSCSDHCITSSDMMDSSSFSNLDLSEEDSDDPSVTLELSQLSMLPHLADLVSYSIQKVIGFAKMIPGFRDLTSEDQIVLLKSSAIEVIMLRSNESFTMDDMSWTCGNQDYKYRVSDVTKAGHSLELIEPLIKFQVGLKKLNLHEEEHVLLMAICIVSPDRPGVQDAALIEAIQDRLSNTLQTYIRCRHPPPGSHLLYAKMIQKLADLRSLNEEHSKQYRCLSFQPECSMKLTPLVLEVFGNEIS
Chain of Peroxisome proliferator-activated receptor delta (Homo sapiens) (Q03181 whole entry, looked up): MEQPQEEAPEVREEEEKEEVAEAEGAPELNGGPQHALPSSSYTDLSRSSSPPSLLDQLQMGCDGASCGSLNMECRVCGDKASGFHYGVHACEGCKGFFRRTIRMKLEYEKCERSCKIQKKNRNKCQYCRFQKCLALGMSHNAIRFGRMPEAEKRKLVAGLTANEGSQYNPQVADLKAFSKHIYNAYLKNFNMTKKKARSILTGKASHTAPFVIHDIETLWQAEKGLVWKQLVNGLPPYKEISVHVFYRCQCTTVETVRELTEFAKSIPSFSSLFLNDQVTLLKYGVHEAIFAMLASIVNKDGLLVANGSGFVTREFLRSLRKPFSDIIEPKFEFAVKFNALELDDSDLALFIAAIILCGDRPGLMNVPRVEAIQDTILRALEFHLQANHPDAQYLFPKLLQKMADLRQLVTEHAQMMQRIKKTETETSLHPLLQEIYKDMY
Chain of Retinoic acid receptor RXR-alpha (Homo sapiens) (P19793 whole entry, looked up): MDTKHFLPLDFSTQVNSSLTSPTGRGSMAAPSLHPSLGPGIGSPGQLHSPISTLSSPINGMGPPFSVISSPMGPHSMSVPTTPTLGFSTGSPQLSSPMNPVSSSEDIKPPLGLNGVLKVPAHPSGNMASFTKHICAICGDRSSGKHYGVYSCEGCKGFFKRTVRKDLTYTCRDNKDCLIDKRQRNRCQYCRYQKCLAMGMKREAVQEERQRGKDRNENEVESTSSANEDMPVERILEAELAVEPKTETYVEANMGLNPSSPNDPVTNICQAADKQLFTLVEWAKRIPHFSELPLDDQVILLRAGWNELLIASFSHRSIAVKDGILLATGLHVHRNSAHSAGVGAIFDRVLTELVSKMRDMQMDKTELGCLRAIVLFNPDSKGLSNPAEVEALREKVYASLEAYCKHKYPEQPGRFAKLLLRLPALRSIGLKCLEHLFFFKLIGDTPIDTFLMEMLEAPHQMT
Chain of Bile acid receptor (Homo sapiens) (Q96RI1 whole entry, looked up): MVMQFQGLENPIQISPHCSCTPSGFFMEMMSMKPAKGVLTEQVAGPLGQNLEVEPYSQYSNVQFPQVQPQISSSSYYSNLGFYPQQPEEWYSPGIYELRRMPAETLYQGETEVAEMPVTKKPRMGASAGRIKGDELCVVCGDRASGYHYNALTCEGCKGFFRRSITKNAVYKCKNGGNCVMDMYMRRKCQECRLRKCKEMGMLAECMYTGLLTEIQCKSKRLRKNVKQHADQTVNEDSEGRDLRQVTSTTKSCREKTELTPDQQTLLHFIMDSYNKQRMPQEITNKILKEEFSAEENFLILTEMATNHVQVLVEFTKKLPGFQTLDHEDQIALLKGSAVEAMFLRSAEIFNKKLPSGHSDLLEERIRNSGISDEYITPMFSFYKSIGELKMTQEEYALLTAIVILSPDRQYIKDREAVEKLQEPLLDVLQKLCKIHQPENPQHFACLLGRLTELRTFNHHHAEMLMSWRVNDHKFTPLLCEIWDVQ

In the case of `Cc1cc(C(=C2C=CC(=Nc3ccc(S(=O)(=O)O)cc3S(=O)(=O)O)C=C2)c2ccc(Nc3ccc(S(=O)(=O)O)cc3)cc2)ccc1N`, the Potency entry in experiment [1], in experiment [2], in [4], in [5] and in [12] was “inactive” in each case. Moreover, the result in experiment [3], in experiment [6], in experiment [7], in experiment [8], in [9] and in experiment [10] was inactive. Besides, in [11], the result was inactive.
Consider `CCC(=O)OC/C=C/c1ccccc1`, for which the Potency entry in experiment [1], in experiment [13], in experiment [14], in experiment [2], in [4] and in experiment [5] was “inactive” throughout. For the same compound, the Potency result in experiment [16], in experiment [17] and in experiment [12] was “inactive” throughout. Further, the outcome in experiment [3], in experiment [15], in [6], in [7], in [8] and in experiment [10] was inactive. In experiment [11], the compound was classed as inactive.
In the case of `C=CC(C)(C)CC(=O)OC`, the Potency result in experiment [18], in experiment [1], in [13], in experiment [14], in experiment [19] and in [20] was “inactive” in each case. The Potency entry in experiment [2], in [4] and in [5] was “inactive” in each case. The outcome in experiment [3], in [6], in experiment [7], in experiment [8], in [9] and in experiment [10] was inactive. The outcome in experiment [11] was inactive.
For `C=C(C)C(=O)OCCOC(=O)CC(C)=O`, the Potency entry in experiment [18], in experiment [14], in experiment [19], in [20], in experiment [2] and in experiment [4] was “inactive” each time. Further, the result in experiment [3], in [6], in experiment [7], in experiment [8], in experiment [9] and in experiment [10] was inactive. Further, the call in [11] was inactive.
With `Cc1nc2ccccc2s1`, the Potency result in experiment [18], in experiment [1], in experiment [13], in experiment [19], in experiment [2] and in [4] was “inactive” in each case. Besides, the Potency result in experiment [5], in experiment [16], in experiment [17] and in experiment [12] was “inactive” each time. The outcome in [3], in experiment [6], in experiment [7], in experiment [8], in experiment [10] and in [11] was inactive.
For the compound `CC1(C)C(=O)N(Br)C(=O)N1Cl`, the Potency entry in [1], in [13], in [19], in experiment [2], in experiment [4] and in [5] was “inactive” in each case. Also, the Potency result in experiment [12] is “inactive”. For the same compound, the outcome in [3], in experiment [6], in experiment [7], in [8], in experiment [9] and in experiment [10] was inactive.
For the compound `CCCCCCCCSCCO`, the Potency entry in experiment [18], in experiment [1], in experiment [13], in [14], in experiment [19] and in experiment [20] was “inactive” in each case. Besides, the Potency entry in experiment [2], in experiment [4], in [5], in experiment [16], in experiment [17] and in experiment [12] was “inactive” in each case. For the same compound, the outcome in [6], in experiment [7], in [8], in experiment [10] and in [11] was inactive.
In the case of `O=C(NCCCN1CCOCC1)c1ccc(Cl)cc1`, the Potency entry in experiment [18], in experiment [1], in experiment [13], in [19], in experiment [2] and in experiment [4] was “inactive” in each case. Further, in [5], the Potency entry is “inactive”. For the same compound, the call in experiment [3], in experiment [6], in experiment [7], in [8], in [9] and in experiment [10] was inactive. For the same compound, in experiment [11], the result was inactive.
On to `C(=C\c1ccccc1)/CN1CCN(C(c2ccccc2)c2ccccc2)CC1`, for which the Potency entry in experiment [2] and in [5] was “inactive” each time. The compound was called inactive in [3], in experiment [15], in experiment [6], in experiment [7], in experiment [8] and in [9]. In addition, the call in experiment [10] was inactive.
Consider `Cc1cc2nc3ccc(=[N+](C)C)cc-3sc2cc1N`, for which the Potency result in experiment [1], in experiment [13], in experiment [2], in experiment [5] and in experiment [17] was “inactive” in each case. Moreover, in [14], the Potency is 10.6 µM (active). In addition, the result in [3], in experiment [15], in [6], in experiment [7] and in experiment [8] was inactive.
For `C[N+]1(C)CCC(=C(c2ccccc2)c2ccccc2)CC1`, the Potency entry in [1], in experiment [14], in experiment [19], in [20], in experiment [2] and in experiment [4] was “inactive” each time. In addition, the Potency entry in [5], in experiment [16], in experiment [17] and in experiment [12] was “inactive” in each case. The compound was classed as inactive in experiment [3], in [15], in experiment [6], in experiment [7], in experiment [8] and in [10]. Besides, the result in [11] was inactive.
As for `CCCCCCCC/C=C\CCCCCCCC(=O)OC`, the Potency entry in [18], in [1], in experiment [13], in [2], in [4] and in experiment [5] was “inactive” throughout. In addition, the Potency entry in [16] and in experiment [12] was “inactive” throughout. For the same compound, the call in experiment [3], in [6], in experiment [7], in experiment [8], in experiment [10] and in experiment [11] was inactive.
